According to PubChem BioAssay (NCI):
This is part of a sample that, as a whole, favours compounds with a hit. Of some 83,000 tested, about 20% had one in any assay.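 Treatment: one concentration, 48 hours, 96-well format. Scoring: percent growth, with anything below 10 considered active.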 The source made the active and inactive calls.

test system: HL-60(TB) leukemia; assay: NCI-60 one-dose screen, 48 h (100 = growth as untreated, 0 = no growth, -100 = all killed); details: 10 µM unless noted

Compound | growth
CN(C)c1ccc(-c2c(C#N)c(N)n3nc(N)c(C#N)c3c2C#N)cc1 | 95.7% (inactive)
CC(C)c1ncc(CO)n1Cc1c(Cl)cccc1Cl | 98.7% (inactive)
CCOC(=O)C1CN(Cc2ccccc2)C(=O)C1=O (centres undefined) | 7.35% (active)
COc1ccc(-c2cc(-c3ccc(OC)c(OC)c3)nc(SCCCC(=O)NO)n2)cc1 | -34.9% (active)
Brc1ccc(-c2nc3ccccc3s2)cc1 | 99.6% (inactive)
CCCSC1=NC2C(N(CC)C(=O)N2CC)N1/N=C/C=C/c1ccccc1[N+](=O)[O-] (centres undefined) | -29.8% (active)
CC1CCC2(C(=O)O)CCC3(C)C(=CCC4C5(C)CC(O)C(O)C(C)(CO)C5C(O)CC43C)C2C1C (centres undefined) | 118% (inactive)
C#CC[C@@H]1C[C@]2(C)[C@H]3CC[C@@H]4[C@H]5C(C(=C)C)CC[C@]5(C(=O)NCCN(CCN)CCN)CC[C@@]4(C)[C@]3(C)CC[C@H]2C(C)(C)[C@H]1OC(C)=O (some centres undefined) | 41.5% (inactive)
CCOC(=O)C(=CNc1ccccc1Cl)C(=O)OCC | 86.4% (inactive)
CCCCCCCCCc1cc(CN2CCCCC2)c(O)c(CN2CCCCC2)c1 | 60.7% (inactive)
COc1cccc(/C=C/C(=O)c2cc3c(N)c(C(=O)Nc4ccccc4C)sc3nc2C)c1 | 26.3% (inactive)
CCOc1cc2ncc(C#N)c(Nc3ccc(OCc4cccc(F)c4)c(Cl)c3)c2cc1NC(=O)CCCCC1CCSS1 (centres undefined) | 108% (inactive)
Clc1nnc2c3ccccc3ccn12 | 92.6% (inactive)
CN(C)c1ccc(/C=C/c2c(F)cccc2F)cc1 | 98.8% (inactive)
